Experimental data from PubChem BioAssay (EPA / NIEHS).
Values joined by “and” are separate entries in the source; they are usually repeats but may differ in a detail not shown here. Identical values can stand only once. Records with an inconclusive call do not appear. Active and inactive are the calls of the source. How the source made its calls: active means hit-call score of the fitted dose curve at least 0.9, where 1 is the maximum; inconclusive means response in the unintended direction; inactive means score below 0.9.

Legend:
[1] = target: sheep Cyclooxygenase-2 (Cox2), PTGS2 (gene 443460) (UniProt P79208); test: NVS_ENZ_oCOX2: NovaScreen (NVS) Enzymatic Assay for sheep Cyclooxygenase-2 (Cox2) (AID 2283231)
Sequence of sheep Cyclooxygenase-2 (Cox2), PTGS2 (gene 443460) (P79208 whole entry, looked up): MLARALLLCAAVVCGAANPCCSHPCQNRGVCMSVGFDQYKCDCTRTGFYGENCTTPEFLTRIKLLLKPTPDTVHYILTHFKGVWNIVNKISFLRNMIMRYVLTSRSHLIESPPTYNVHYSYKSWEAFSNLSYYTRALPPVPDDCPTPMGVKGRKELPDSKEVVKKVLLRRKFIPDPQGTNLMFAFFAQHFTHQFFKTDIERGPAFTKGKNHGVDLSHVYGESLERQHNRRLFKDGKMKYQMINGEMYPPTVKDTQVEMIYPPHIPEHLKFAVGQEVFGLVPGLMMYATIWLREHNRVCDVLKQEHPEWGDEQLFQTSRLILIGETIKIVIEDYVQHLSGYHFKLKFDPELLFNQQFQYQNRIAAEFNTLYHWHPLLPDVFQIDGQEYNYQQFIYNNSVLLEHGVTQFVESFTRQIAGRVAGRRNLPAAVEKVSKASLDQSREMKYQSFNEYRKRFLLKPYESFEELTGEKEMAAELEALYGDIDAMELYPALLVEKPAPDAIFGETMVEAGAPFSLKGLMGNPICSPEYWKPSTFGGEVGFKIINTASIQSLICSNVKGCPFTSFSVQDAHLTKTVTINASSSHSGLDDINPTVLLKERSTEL
Method in brief: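 Colorimetric absorbance read-out of COX activity, taken 0.66 hour post-dosing, using native protein from sheep placenta. Single-concentration duplicate screen (25 uM), then singleton concentration-response up to 50 uM for actives.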

[2] = tested on: rat Monoamine Oxidase, MAO-A, Peripheral (MAOAP), gene 29253; test: NVS_ENZ_rMAOAP: NovaScreen (NVS) Enzymatic Assay for rat Monoamine Oxidase, MAO-A, Peripheral (MAOAP) (AID 2283237)
Method in brief: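 Scintillation counting tracked MAO-A activity in a cell-free rat liver mitochondrial membrane prep, read 1.17 hours after compound addition. Single-point duplicate testing at 25 uM preceded concentration-response follow-up; activity was fitted relative to DMSO.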

[3] = target: human Protein Tyrosine Phosphatase Receptor Type C (PTPRC), PTPRC (gene 5788) (UniProt P08575); test: NVS_ENZ_hPTPRC: NovaScreen (NVS) Enzymatic Assay for human Protein Tyrosine Phosphatase Receptor Type C (PTPRC) (AID 2283212)
Method in brief: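 Absorbance-based phosphatase activity of human PTPRC protein extracted from yeast was measured 1 h post-dosing. Compounds first tested at 25 uM in duplicate, then those passing threshold in singleton concentration series to 50 uM.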

[4] = target: human Vascular Endothelial Growth Factor Receptor 2 (VEGFR2), KDR (gene 3791) (UniProt P35968); test: NVS_ENZ_hVEGFR2: NovaScreen (NVS) Enzymatic Assay for human Vascular Endothelial Growth Factor Receptor 2 (VEGFR2) (AID 2283230)
Sequence of human Vascular Endothelial Growth Factor Receptor 2 (VEGFR2), KDR (gene 3791) (P35968 whole entry, looked up): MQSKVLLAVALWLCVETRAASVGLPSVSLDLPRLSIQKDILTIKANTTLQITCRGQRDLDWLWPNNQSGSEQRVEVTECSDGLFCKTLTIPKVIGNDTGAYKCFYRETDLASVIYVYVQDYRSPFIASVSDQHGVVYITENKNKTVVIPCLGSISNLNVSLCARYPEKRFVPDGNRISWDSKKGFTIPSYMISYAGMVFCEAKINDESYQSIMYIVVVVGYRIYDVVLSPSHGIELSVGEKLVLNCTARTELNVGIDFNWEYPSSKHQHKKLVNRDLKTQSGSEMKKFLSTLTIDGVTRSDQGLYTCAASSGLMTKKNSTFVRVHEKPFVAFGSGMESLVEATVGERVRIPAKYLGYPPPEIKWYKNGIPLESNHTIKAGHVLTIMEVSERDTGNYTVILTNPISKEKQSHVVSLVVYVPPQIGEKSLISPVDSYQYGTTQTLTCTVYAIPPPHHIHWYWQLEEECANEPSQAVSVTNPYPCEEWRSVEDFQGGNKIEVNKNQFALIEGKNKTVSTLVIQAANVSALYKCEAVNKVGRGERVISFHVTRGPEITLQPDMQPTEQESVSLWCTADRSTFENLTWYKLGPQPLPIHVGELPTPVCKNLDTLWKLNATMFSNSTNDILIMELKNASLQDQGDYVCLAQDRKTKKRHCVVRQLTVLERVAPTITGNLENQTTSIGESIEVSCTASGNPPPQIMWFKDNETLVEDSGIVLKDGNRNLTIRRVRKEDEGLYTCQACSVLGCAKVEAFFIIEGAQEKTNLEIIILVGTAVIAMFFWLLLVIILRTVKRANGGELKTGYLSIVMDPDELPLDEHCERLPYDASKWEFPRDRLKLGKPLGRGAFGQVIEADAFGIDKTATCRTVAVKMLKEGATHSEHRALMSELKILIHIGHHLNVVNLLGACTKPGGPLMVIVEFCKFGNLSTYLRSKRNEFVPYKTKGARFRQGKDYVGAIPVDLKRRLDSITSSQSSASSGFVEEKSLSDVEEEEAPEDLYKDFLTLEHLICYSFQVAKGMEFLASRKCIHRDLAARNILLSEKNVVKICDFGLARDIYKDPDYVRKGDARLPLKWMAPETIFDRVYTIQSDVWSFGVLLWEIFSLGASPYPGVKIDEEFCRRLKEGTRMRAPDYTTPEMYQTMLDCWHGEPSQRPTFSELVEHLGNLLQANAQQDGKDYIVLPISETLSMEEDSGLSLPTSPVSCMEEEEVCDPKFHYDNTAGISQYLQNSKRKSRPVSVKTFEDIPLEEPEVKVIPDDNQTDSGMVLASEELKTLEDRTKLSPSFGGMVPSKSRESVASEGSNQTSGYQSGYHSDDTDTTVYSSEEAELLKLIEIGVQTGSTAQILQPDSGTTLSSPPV
Method in brief: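 Cell-free recombinant VEGFR2 kinase, fluorescent substrate with electrophoretic mobility-shift separation; read 1 h after dosing. Screened at 25 uM in duplicate, hits to concentration-response up to 50 uM; loss-of-signal versus DMSO.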

[5] = target: rabbit Imidazoline 2 Central (I2C), CKB (gene 100009085) (UniProt P00567); test: NVS_ENZ_rabI2C: NovaScreen (NVS) Enzymatic Assay for rabbit Imidazoline 2 Central (I2C) (AID 2283228)
Sequence of rabbit Imidazoline 2 Central (I2C), CKB (gene 100009085) (P00567 whole entry, looked up): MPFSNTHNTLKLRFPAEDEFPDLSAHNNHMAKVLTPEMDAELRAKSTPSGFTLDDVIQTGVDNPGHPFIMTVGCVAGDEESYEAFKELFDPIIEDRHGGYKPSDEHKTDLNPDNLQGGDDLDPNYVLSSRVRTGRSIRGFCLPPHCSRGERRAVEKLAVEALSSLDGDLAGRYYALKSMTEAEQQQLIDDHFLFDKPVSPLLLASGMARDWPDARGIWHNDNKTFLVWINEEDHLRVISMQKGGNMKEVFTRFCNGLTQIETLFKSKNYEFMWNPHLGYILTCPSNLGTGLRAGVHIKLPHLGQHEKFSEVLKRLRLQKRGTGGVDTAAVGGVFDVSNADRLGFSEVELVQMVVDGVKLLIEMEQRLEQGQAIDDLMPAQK
Method in brief: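 Rabbit brain membranes, cell-free; readout by filter-based scintillation counting 1.5 hours after dosing, loss of signal vs DMSO. Initial duplicate test at 25 uM, then concentration-response with 50 uM top concentration.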

[6] = target: rat Acetylcholinesterase (AChE), Ache (gene 83817) (UniProt P37136); test: NVS_ENZ_rAChE: NovaScreen (NVS) Enzymatic Assay for rat Acetylcholinesterase (AChE) (AID 2283233)
Method in brief: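 Compounds first screened at 25 uM in duplicate, then those passing threshold tested in concentration series up to 50 uM, against AChE from rat brain membranes. Enzyme activity read by absorbance at 0.33 h; inhibition scored versus DMSO.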

[7] = target: rat Monoamine Oxidase, MAO-B, Central (MAOBC), Maob (gene 25750) (UniProt P19643); test: NVS_ENZ_rMAOBC: NovaScreen (NVS) Enzymatic Assay for rat Monoamine Oxidase, MAO-B, Central (MAOBC) (AID 2283238)
Sequence of rat Monoamine Oxidase, MAO-B, Central (MAOBC), Maob (gene 25750) (P19643 whole entry, looked up): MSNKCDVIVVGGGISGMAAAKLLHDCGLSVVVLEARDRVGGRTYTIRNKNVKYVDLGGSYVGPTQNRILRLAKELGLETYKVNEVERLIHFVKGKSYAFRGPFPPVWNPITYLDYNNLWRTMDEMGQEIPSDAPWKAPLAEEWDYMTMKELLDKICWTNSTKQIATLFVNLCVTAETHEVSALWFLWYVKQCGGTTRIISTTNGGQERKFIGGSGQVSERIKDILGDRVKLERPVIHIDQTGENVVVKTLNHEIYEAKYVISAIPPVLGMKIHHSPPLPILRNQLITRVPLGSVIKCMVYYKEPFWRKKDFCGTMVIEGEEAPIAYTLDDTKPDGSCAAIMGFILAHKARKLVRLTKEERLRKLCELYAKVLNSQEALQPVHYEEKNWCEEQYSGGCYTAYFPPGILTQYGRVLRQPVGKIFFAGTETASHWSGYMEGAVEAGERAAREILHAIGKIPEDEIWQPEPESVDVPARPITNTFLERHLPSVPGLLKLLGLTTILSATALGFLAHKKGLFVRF
Method in brief: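 Actives from a duplicate 25 uM screen went on to singleton concentration-response with a 50 uM maximum. Enzyme source was rat brain tissue MAO-B, assayed cell-free. Radiolabelled product was counted by scintillation 1.17 h post-dose, with signal loss relative to DMSO.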

[8] = target: human Vascular Endothelial Growth Factor Receptor 1 (VEGFR1), FLT1 (gene 2321) (UniProt P17948); test: NVS_ENZ_hVEGFR1: NovaScreen (NVS) Enzymatic Assay for human Vascular Endothelial Growth Factor Receptor 1 (VEGFR1) (AID 2283226)
Method in brief: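 Kinase activity of recombinant human VEGFR1 was read by fluorescence after electrophoretic separation of product from substrate, 1 h post-dosing; initial duplicate single-point testing at 25 uM, followed by concentration-series follow-up, with DMSO as baseline.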

[9] = target: human Protein Tyrosine Phosphatase Non-receptor Type 9 (PTPN9), PTPN9 (gene 5780) (UniProt P43378); test: NVS_ENZ_hPTPN9: NovaScreen (NVS) Enzymatic Assay for human Protein Tyrosine Phosphatase Non-receptor Type 9 (PTPN9) (AID 2283209)
Sequence of human Protein Tyrosine Phosphatase Non-receptor Type 9 (PTPN9), PTPN9 (gene 5780) (P43378 whole entry, looked up): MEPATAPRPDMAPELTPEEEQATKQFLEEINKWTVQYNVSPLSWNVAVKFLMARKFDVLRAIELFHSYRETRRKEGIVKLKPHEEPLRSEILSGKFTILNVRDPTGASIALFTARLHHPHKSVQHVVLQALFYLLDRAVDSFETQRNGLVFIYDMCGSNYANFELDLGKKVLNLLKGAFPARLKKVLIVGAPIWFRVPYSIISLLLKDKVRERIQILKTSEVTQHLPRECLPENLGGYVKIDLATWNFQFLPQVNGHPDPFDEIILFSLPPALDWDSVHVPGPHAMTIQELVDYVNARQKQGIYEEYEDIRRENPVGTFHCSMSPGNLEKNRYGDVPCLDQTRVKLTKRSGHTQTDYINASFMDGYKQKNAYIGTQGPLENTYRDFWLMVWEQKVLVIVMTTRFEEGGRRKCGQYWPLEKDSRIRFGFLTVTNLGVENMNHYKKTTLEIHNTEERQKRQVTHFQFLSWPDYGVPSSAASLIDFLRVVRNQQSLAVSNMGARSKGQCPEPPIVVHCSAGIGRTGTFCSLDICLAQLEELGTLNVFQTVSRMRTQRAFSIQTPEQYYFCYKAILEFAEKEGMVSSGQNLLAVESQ
Method in brief: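 Sf9-expressed enzyme in a cell-free assay, fluorescence read 1.33 h after dosing with mobility-shift separation of substrate and product. Tested at 25 uM in duplicate, then up to 50 uM; signal loss versus DMSO.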

[10] = target: human Protein Tyrosine Phosphatase Receptor Type B (PTPRB), PTPRB (gene 5787) (UniProt P23467); test: NVS_ENZ_hPTPRB: NovaScreen (NVS) Enzymatic Assay for human Protein Tyrosine Phosphatase Receptor Type B (PTPRB) (AID 2283211)
Method in brief: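 Recombinant human PTPRB with a fluorescent substrate, product separated by electrophoretic mobility shift; read 1 h after dosing. Primary screen in duplicate at 25 uM; actives then retested in concentration series; loss of signal versus DMSO.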

[11] = target: human Protein Tyrosine Phosphatase Receptor Type M (PTPRM), PTPRM (gene 5797) (UniProt P28827); test: NVS_ENZ_hPTPRM: NovaScreen (NVS) Enzymatic Assay for human Protein Tyrosine Phosphatase Receptor Type M (PTPRM) (AID 2283215)
Method in brief: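 Read-out is fluorescence after electrophoretic separation of substrate and product, taken 1.33 h post-dosing with recombinant enzyme. Compounds screened at 25 uM in duplicate, then concentration series for actives; activity as signal loss relative to DMSO.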

[12] = target: human Sirtuin 2 (SIRT2), SIRT2 (gene 22933) (UniProt Q8IXJ6); test: NVS_ENZ_hSIRT2: NovaScreen (NVS) Enzymatic Assay for human Sirtuin 2 (SIRT2) (AID 2283217)
Method in brief: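 Single-point duplicate screen at 25 uM, then concentration-response (max 50 uM) for chemicals passing threshold. Enzyme activity of recombinant human SIRT2 measured after 1 hr by fluorescence with mobility-shift separation of product; DMSO baseline.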

[13] = target: human Sirtuin 1 (SIRT1), SIRT1 (gene 23411) (UniProt Q96EB6); test: NVS_ENZ_hSIRT1: NovaScreen (NVS) Enzymatic Assay for human Sirtuin 1 (SIRT1) (AID 2283219)
Method in brief: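 Cell-free recombinant SIRT1 with a fluorescent substrate; substrate and product separated by electrophoretic mobility shift and read by fluorescence intensity, 1 h after dosing. Primary screen at 25 uM in duplicate; hits re-run in concentration-response up to 50 uM, relative to DMSO.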

[14] = target: human Tyrosine Protein Kinase Receptor Tie-2 (Tie2), TEK (gene 7010) (UniProt Q02763); test: NVS_ENZ_hTie2: NovaScreen (NVS) Enzymatic Assay for human Tyrosine Protein Kinase Receptor Tie-2 (Tie2) (AID 2283225)
Method in brief: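 Substrate and product were separated by mobility shift and detected by fluorescence after a 1-hour reaction with recombinant Tie2. Chemicals passing a 25 uM single-point screen were titrated to a maximum of 50 uM. Results were normalized to DMSO baseline.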

[15] = target: rat Adenylate Cyclase, Forskolin Stimulated, Adcy5 (gene 64532) (UniProt Q04400); test: NVS_ENZ_rACFSKBinding: NovaScreen (NVS) Enzymatic Assay for rat Adenylate Cyclase, Forskolin Stimulated (AID 2283232)
Sequence of rat Adenylate Cyclase, Forskolin Stimulated, Adcy5 (gene 64532) (Q04400 whole entry, looked up): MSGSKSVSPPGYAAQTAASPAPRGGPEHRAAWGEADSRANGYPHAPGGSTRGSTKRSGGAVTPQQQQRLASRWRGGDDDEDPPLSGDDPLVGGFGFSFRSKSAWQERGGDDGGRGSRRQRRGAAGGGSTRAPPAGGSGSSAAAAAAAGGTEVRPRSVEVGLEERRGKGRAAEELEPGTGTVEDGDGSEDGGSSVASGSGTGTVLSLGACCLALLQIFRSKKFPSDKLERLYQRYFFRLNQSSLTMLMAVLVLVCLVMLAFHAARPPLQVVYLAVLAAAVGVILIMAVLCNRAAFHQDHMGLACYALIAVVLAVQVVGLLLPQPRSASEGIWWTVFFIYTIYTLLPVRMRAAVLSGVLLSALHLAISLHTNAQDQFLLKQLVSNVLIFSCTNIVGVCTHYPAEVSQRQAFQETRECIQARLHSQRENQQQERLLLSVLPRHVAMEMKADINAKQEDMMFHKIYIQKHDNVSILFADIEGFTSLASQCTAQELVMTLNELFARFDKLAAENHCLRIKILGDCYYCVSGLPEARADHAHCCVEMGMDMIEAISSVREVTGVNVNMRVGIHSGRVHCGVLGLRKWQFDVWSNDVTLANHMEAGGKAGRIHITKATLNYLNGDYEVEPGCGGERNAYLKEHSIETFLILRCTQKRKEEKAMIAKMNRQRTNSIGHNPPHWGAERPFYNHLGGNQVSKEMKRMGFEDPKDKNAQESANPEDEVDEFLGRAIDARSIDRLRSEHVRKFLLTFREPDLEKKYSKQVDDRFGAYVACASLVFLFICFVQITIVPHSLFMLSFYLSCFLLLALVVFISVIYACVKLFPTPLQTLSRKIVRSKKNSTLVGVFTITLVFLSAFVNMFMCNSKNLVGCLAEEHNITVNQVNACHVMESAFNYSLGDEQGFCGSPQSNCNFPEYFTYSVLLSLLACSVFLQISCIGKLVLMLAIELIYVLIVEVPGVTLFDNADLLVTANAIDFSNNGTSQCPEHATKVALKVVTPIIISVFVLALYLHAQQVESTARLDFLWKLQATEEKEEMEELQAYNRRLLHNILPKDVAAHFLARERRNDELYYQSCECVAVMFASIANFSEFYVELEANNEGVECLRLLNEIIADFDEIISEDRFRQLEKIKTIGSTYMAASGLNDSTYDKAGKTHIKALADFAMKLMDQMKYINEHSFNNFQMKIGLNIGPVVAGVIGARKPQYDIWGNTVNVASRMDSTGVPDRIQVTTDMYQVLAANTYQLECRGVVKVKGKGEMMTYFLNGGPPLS
Method in brief: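 Chemicals were first tested at 25 uM in duplicate, then hits run as concentration series with top concentration 50 uM. Enzyme source was rat forebrain membranes; radiometric filter read-out after 1 h, referenced to DMSO.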

[16] = target: rat Catechol-O-Methyl Transferase (COMT), Comt (gene 24267) (UniProt P22734); test: NVS_ENZ_rCOMT: NovaScreen (NVS) Enzymatic Assay for rat Catechol-O-Methyl Transferase (COMT) (AID 2283235)
Sequence of rat Catechol-O-Methyl Transferase (COMT), Comt (gene 24267) (P22734 whole entry, looked up): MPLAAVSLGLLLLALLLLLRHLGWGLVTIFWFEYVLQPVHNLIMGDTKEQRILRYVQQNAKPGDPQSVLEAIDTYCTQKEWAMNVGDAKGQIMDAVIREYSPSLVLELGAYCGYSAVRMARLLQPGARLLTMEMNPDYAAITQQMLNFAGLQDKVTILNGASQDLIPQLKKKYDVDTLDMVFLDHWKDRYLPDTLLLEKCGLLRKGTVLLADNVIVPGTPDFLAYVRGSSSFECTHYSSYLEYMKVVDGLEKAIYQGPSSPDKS
Method in brief: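 Rat dorsal striatum extract served as COMT source; product quantified by HPLC/spectrophotometry, read at 0 h after dosing. Primary single-concentration screen at 25 uM, followed by concentration series to a 50 uM maximum.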

## CC12CC1(C)C(=O)N(c1cc(Cl)cc(Cl)c1)C2=O (stereo unspecified)
[1]
  AC50: 3.77 µM (active)
[2]
  outcome: inactive

## O=C(O)C(F)(F)C(F)(F)C(F)(F)C(F)(F)C(F)(F)C(F)(F)C(F)(F)C(F)(F)C(F)(F)C(F)(F)F
[3]
  AC50: 11.9 µM (active)

## CC(C)(c1ccccc1)c1ccc(O)c(C(C)(C)c2ccccc2)c1
[4]
  outcome: inactive

## CCN1CCC2(CC1)COc1cc3c(cc12)N(C(=O)c1ccc(-c2ccc(-c4nnc(C)o4)cc2C)cc1)CC3
[5]
  outcome: inactive
[6]
  AC50: 3.06 µM (active)
[2]
  AC50: 23.4 µM (active)
[7]
  outcome: inactive

## CCOP(=S)(OCC)Oc1ccc(S(C)=O)cc1 (stereo unspecified)
[8]
  outcome: inactive

## O=C(Nc1ccc2[nH]ccc2c1)c1cc2cc(F)ccc2n1Cc1cccc(F)c1
[4]
  outcome: inactive

## COc1cc(-c2ccc(N)c(OC)c2)ccc1N
[9]
  AC50: 40.1 µM (active)
[5]
  AC50: 10.4 µM (active) and 18.1 µM (active)

## O=c1[nH]c(=O)[nH]c(=O)[nH]1
[10]
  outcome: inactive
[1]
  outcome: inactive

## CC(=O)[O][Hg][c]1ccccc1
[9]
  AC50: 17 µM (active)
[11]
  outcome: inactive
[12]
  AC50: 2.46 µM (active)
[13]
  AC50: 6.16 µM (active)
[14]
  outcome: inactive
[8]
  outcome: inactive
[4]
  outcome: inactive
[15]
  AC50: 26.8 µM (active)
[2]
  AC50: 1.13 µM (active)
[7]
  AC50: 25 µM (active)

## CCC(=O)C(CC(C)N(C)C)(c1ccccc1)c1ccccc1 (stereo unspecified)
[5]
  AC50: 3.37 µM (active)
[7]
  AC50: 2.99 µM (active)

## C=C(C)C(=O)[O][Sn]([CH2]CCC)([CH2]CCC)[CH2]CCC
[15]
  outcome: inactive

## CCCCCCCCc1ccc(O)cc1
[4]
  outcome: inactive

## CC(C)(C)c1cc(O)ccc1O
[1]
  AC50: 6.85 µM (active)

## Oc1cccc2cccnc12
[16]
  AC50: 1.53 µM (active)
[7]
  outcome: inactive
